# In PubChem BioAssay AID504366 (National Center for Advancing Translational Sciences (NCATS), 2011):
# The source made the active and inactive calls. The call rests on the fitted dose curve.
# Assay: Immunofluorescence assay for KAP-1 phosphorylation on Ser824 for Identifying a Potential Treatment of Ataxia-Telangiectasia: SAR for Probe
# Conditions: F2112 A-T fibroblasts, pKAP-1 S824 immunofluorescence
# From the text: NIH Chemical Genomics Center [NCGC] NIH Molecular Libraries Probe Centers Network [MLPCN] MLPCN Grant: MH089030-01 Assay Submitter (PI): Wei Zheng and Yosef Shiloh Ataxia-telangiectasia (A-T) is a devastating and progressive disease for which, there is no cure. Although A-T is a multisystem disease, it is stereotyped characterized by its neurological symptoms such as truncal ataxia, due to cerebellar cortical degeneration of the Purkinje and granule cells. Other symptoms of A-T are telangiectasias (dilated blood vessels), primary immunodeficiency, marked sensitivity to ionizing radiation (IR), chromosomal instability and predisposition to cancer. The underlying genetic cause of A-T is null mutations in the ATM (A-T mutated) gene. ATM is a nuclear serine/threonine kinase that functions as a master regulator of the cellular responses to double strand breaks (DSBs) in the DNA. Upon activation by DSBs, ATM phosphorylates a plethora of downstream targets, including KAP-1 on […]. KAP-1 phosphorylation occurs shortly in response to DSBs and mediates global chromatin relaxation, which facilitates DSB repair. To screen for small molecules that will compensate for the loss of ATM in cells derived from A-T patients, we monitored KAP-1 phosphorylation as a readout for ATM-like activity using an AlphaLISA assay.
# qHTS Assay Protocol: 1. […] Plates are the read on InCell.
row,Compound,Potency
1,CC(=O)c1c(O)c(C)c(O)c(Cc2c(O)c3c(c(C(=O)/C=C/c4ccccc4)c2O)OC(C)(C)C=C3)c1O,10 µM (active)
